High-throughput results from PubChem.
Pf Dd2 inh = blocks in vitro growth of P. falciparum Dd2; P. falciparum Dd2 growth, SYBR Green, 72 h; Potency, µM (highest dose often 28.9 µM), inactives show top-dose activity, negative = inhibition, most hits filed as inhibitors; AID 1347417; hit rate 4.3% among 120,000; active = well fitted inhibition curve with a large enough effect;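 also: plate controls were DMSO vehicle for no effect and reference drug for full effect; nearly all actives have a fitted effect of over 65% in size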
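Infected erythrocytes (Dd2, 0.3% parasitemia, 2.5% hematocrit final) are added to compound in RPMI-1640/Albumax II medium, grown 72 h at 37C in low oxygen, then lysed with saponin/Triton-X containing SYBR Green and read by fluorescence.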
Starred values were filed as active, the others as inactive; i = inactive; [ ] = dose if it differs, or a comment. The full list was thinned out, with hits kept by preference. Potency is read from the fitted curve at half-maximal effect.

SMILES | Pf Dd2 inh
Cn1cnnc1CC1CCN(C(=O)Nc2ccccc2)C1 (stereo unspecified) | -1%
COc1ccc(-c2nc(C(=O)NC3CC3)n3ccccc23)cc1 | 11µM*
CC1(c2ccccc2)N(Cc2ccccc2C#N)C(=O)OC12CCN(C(=O)Cc1ccccn1)CC2 (stereo unspecified) | i
CC1(C)[C@H]2CC[C@@H](CNC(=O)c3cccc(Br)c3)[C@@H]1C2 | 11µM*
COc1ccc(CNc2cc3c(cn2)CN(Cc2ccccc2)CCN3)cc1OC | -15%[44.1 µM]
Cc1cccc(-c2cc(-c3ccccc3)nc(SCC(=O)Nc3ccccc3)c2C#N)c1 | 13%
COC(=O)c1scc(-c2ccc(C)cc2)c1S(=O)(=O)Nc1cccc(Cl)c1C | i
CCc1ccc(S(=O)(=O)c2nnn3c2nc(N2CCC(C)CC2)c2cc(Cl)ccc23)cc1 | i
CC(=O)Nc1ccc(CN2CCCC23Cc2ccccc2CNC3=O)cc1 (stereo unspecified) | -1%
COc1ccc(OC)c(-c2cc(-c3ccccc3)nc3c(C)noc23)c1 | i
O=C(Cn1c(=O)n(-c2cccc(Cl)c2)c(=O)c2sc3ccccc3c21)NC1CCCCC1 | 27%
COc1ccc([C@H]2C[C@@H](O)[C@@H](O)[C@@H]2NS(=O)(=O)c2ccc(C(F)(F)F)cc2)cc1 | i
CNC(=O)[C@@H]1C[C@H](N)CN1S(=O)(=O)c1cccc(OC)c1 | -6%
CS(=O)(=O)N1CCC(Cc2ccc(C(N)=O)cc2)CC1 | 15%
CCCc1cnc2c(c1SCc1cccc(C)c1)c(=O)n(C)c(=O)n2C | 11µM*
COCCN1C(=O)[C@@H]2C[C@@H](CN2Cc2ccccc2)Oc2ccccc21 | i
CCN1CCN(c2oc(-c3ccc(COc4ccccc4C)o3)nc2C#N)CC1 | -14%
COc1ccc(N2CCN(C(=O)c3cn(C)c4ccc(S(=O)(=O)N(C)C5CCCCC5)cc4c3=O)CC2)cc1 | 11µM*
Cc1nc(C(=O)N2CCOc3c(O)cc(-c4cccc(Cl)c4)cc3C2)c(C)o1 | -19%
O=C(N1CCC2(CC1)CC(Cc1nc(-c3cccnc3)no1)CCO2)C1(c2ccccc2)CC1 (stereo unspecified) | 7.9µM*
COC(=O)Cc1c(C)c2ccc3c(c2oc1=O)CN(Cc1ccccc1Cl)CO3 | 7.1µM*
N#Cc1ccc(CN2CCC3(CC2)OCCN(CCc2ccccc2)C3=O)cc1 | -26%[44.1 µM]
Cc1nc2c(c(-c3ccc(O)cc3)n1)CN(Cc1ccc(OC(F)(F)F)cc1)CC2 | -1%
COc1ccc(CCNC(=O)c2ccc3nc(C)cn3c2)cc1 | -5%
O=C(Nc1ccccc1)N1CC(n2cc(C(=O)N3CCOCC3)nn2)C1 | 24%
SMILES | Pf Dd2 inh
c1ccc2c(c1)CC(Cc1nc(C3CCOC3)n[nH]1)C2 (stereo unspecified) | -2%
O=C(NCc1ccncc1)c1ccc2c(c1)OCCN(c1ccccc1)C2 | -17%[44.1 µM]
CC1(C(=O)N2CCC(c3ccccc3)CC2)CCc2cnc(N3CCOCC3)nc21 (stereo unspecified) | i
Cc1cnc(C(=O)NC2C[C@H]3CC[C@@H](C2)N3C(=O)c2ccccc2)cn1 (stereo partly specified) | -15%
O=C(OCc1ccccc1)N1CCC2(CC1)C(=NC1CCCC1)NC(=O)N2c1cc(F)cc(F)c1 | i
CCC(=O)N1CCN(c2nc3c(s2)CC(C(=O)N2CCN(CC)CC2)CC3)CC1 (stereo unspecified) | -24%
COc1cc2c(cc1OC)C(COc1ccc(F)cc1)N(C(=O)C(C)C)CC2 (stereo unspecified) | -8%
CC(C)N1CCN(C2CCOC3(CCN(C(=O)C4CC4)CC3)C2)CC1 (stereo unspecified) | 16%
O=C(c1ccc(Cl)cc1)N1CCOCC2(CN(Cc3ccccc3)C2)C1 | -28%[44.1 µM]
O=C(CC1CCN(S(=O)(=O)c2ccccc2F)C1)NCc1ccccc1 (stereo unspecified) | i
COC(=O)c1ccc(NC(=O)c2c(NCc3cccc(F)c3)sc3c2CCCC3)cc1 | 13µM*
O=C(Cc1ccccc1)N1CCCC2(C1)Nc1cccnc1NC2=NC1CCCC1 (stereo unspecified) | i[5.79 µM]
CCCC(=O)N1Cc2ccccc2CC2(CCCCN2CC)C1 (stereo unspecified) | 10µM*
CCc1nncn1C1CCN(S(=O)(=O)c2cccc(F)c2)CC1 | -13%
Cc1ccc(S(N)(=O)=O)cc1C(=O)N[C@H]1[C@@H]2CCO[C@@H]2[C@@H]1C1CCCC1 | 0%
CCN1C(=O)CCN(C(=O)c2cccc(C#N)c2)CC12CCOCC2 | 6%
O=C(CCc1ccccc1)N1CCC[C@H]1c1nc(-c2ccccc2)no1 | 16%
COc1ccc(C(=O)N2C(C(=O)NC3CC3)COC23CCN(C(=O)c2ccccc2C)CC3)cc1 (stereo unspecified) | 1%
CCOCc1nc(C2CCCN(C(=O)c3ccc(OC)cc3)C2)no1 (stereo unspecified) | i
N#Cc1ccc(CN2CCC3(CC2)CNC(=O)c2ccccc2O3)cc1 | 2%
COc1ccccc1CNC(=O)c1ccc2c(c1)N(Cc1cccc(C)c1)C(=O)c1ccccc1S2(=O)=O | -9%
Cn1ccc(C(=O)N2CCC(c3nnc4n3C(C(=O)NCc3ccc(F)cc3)CC4)CC2)n1 (stereo unspecified) | 8%
Cc1cc(CN2CCc3nc(C(C)C)nc(-c4ccc(Cl)cc4)c3CC2)no1 | 8.9µM*
O=C(CCC1N=C2c3ccccc3N=C(SCc3ccc(Cl)cc3)N2C1=O)NCc1cccs1 (stereo unspecified) | 57%
COC[C@@H]1CNC[C@H]1c1nc(C)no1 | -18%
SMILES | Pf Dd2 inh
O=C(c1cccc(O)c1)N1CC=C(c2cnc3cnc(-c4ccccc4)cn23)CC1 | 2µM*
CCn1ncc(CN2CCCC23CCN(c2ccc(C(F)(F)F)cn2)CC3)c1C | 10µM*
CC(=O)N1CCC(C(=O)N2CC(c3nc(CCOc4cccc(C)c4)no3)C2)CC1 | 17%
Cc1ccc(S(=O)(=O)NC[C@H]2OC[C@@H](N(C)C)[C@@H]2O)cc1 | -8%[44.1 µM]
CS(=O)(=O)N1CCC(Oc2ccccc2-c2nc(C3CC3)no2)C1 (stereo unspecified) | i
COc1ccc(F)c(CN2CCCC(O)(CN3CCC(CO)CC3)C2=O)c1 (stereo unspecified) | -19%
CNC(=O)C1(C)CN(Cc2ccccc2)Cc2ccc(Nc3ccccc3)nc21 (stereo unspecified) | 10µM*
CN1CCC(OC2CCN(C(=O)c3ccc(Cl)s3)CC2)CC1 | -24%
CN1CCCC1c1nc(C2CN(C(=O)c3ccoc3)C2)no1 (stereo unspecified) | 26%
Cc1nn(-c2ccc(C(C)C)cc2)c(C)c1[C@@H]1C=C[C@@H](NC(=O)COCC(=O)O)C1 | i
Cc1ccc(CN2CCc3oc(C)c(C(=O)NCCN4CCCCC4)c3C2)cc1 | 1.4µM*
O=C(NCC1CC1)c1cccc(OC2CN(C3CCOCC3)C2)c1 | i
COc1cc(O)ccc1CN1CCn2nnc(CCC(=O)N3CCCC3)c2C1 | -17%
O=C1NCc2ccccc2CC12CCCN2Cc1ccc(O)cc1O (stereo unspecified) | -8%
Cc1cc(F)ccc1NC(=O)c1ccc2nc(Cc3ccccc3)oc2c1 | -21%
Cn1ncc(CN2CCc3nc(-c4ccc(F)cc4F)[nH]c3C2)c1C1CC1 | 11µM*
COC(=O)[C@@H]1Cc2c([nH]c3ccccc23)[C@H]2C[C@H](NCCO)C[C@@H](c3ccccc3)N21 | i
CC(=O)N1CC2(CCN(CC3CC3)C2)Cc2ccccc21 (stereo unspecified) | -26%[44.1 µM]
COc1ccc(N2CCN(CCCNC(=O)c3cc(Nc4ccc(OC)cc4OC)nc4ccccc34)CC2)cc1 | -12%
